# Records with an inconclusive call do not appear. Unmarked numbers belong to inactive results. Active and inactive are the calls of the source. The call rests on the fitted dose curve; in most records, active means well fitted inhibition curve with a large enough effect; inconclusive means small, poorly fitted or top-dose-only effect; inactive means no such curve, though single readings can be large or run the other way.
# Biological target: Rap guanine nucleotide exchange factor 3 (Homo sapiens) (UniProt O95398)
# Sequence (O95398 whole entry, looked up): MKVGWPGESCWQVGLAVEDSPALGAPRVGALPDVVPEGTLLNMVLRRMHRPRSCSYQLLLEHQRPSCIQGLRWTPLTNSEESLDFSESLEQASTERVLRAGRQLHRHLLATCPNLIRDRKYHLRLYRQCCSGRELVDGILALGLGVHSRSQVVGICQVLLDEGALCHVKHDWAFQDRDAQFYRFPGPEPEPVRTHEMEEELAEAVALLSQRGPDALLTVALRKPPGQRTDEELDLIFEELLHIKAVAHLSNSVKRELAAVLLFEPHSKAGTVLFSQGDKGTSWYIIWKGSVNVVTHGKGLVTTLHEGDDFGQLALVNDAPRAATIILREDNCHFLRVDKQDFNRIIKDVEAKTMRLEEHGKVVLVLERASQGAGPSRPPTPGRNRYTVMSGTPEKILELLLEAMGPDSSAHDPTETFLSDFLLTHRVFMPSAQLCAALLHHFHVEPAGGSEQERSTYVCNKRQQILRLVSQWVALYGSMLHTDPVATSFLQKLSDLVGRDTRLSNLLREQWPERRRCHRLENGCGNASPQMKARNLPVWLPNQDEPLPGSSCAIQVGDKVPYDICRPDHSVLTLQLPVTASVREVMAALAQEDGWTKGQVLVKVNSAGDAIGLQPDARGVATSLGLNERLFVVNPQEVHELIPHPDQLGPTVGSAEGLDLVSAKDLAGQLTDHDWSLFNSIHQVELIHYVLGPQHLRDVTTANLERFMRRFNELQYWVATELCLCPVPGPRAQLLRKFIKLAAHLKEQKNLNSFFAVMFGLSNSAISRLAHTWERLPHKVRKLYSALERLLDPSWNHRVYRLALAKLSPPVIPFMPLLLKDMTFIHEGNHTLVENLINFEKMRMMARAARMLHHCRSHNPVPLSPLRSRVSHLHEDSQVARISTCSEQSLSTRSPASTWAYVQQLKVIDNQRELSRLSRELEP
# Test: Confirmatory qHTS for antagonist of cAMP-regulated guanine nucleotide exchange factor 3 (EPAC1) (AID 1645880); further: nearly all actives have a fitted effect of over 55% in size;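 on activity, negative = inhibition: plate controls were DMSO only for no effect and full effect of the ATA control for full effect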
# Settings: EPAC1 Rap1B-BODIPY-GDP exchange, fluorescence; series mostly up to 115 µM; activity, negative = inhibition: at the top concentration
# Outline: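 Released BODIPY-GDP fluoresces less than Rap1-bound BODIPY-GDP; the signal is followed at 480/540 nm at 5-min intervals over 30 min, after 5 min at room temperature. Reactions contain 100 nM EPAC1, 250 nM RAP1B-BODIPY-GDP and 50 uM GDP; results are normalized to ATA and DMSO.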
# Potency means the concentration at half of the fitted maximal effect.
SMILES,"activity, negative = inhibition",Potency
COC(=O)c1cc(OC)nc2ccc(Br)cc12,-9.93%,
C=CCc1cc(/C=C/c2nc(O)c([N+](=O)[O-])c(=O)[nH]2)cc(OC)c1O,,33.8 µM (active)
COc1ccc2nc(N3CCN(C(=O)C4CC4)CC3)sc2c1,-17%,
O=C(O)CN1C(=O)/C(=C\c2ccccc2OCc2ccc(Cl)cc2Cl)SC1=S,,44.7 µM (active)
NS(=O)(=O)c1ccc(-c2cccc(/C=C3\SC(=O)NC3=O)c2)cc1,,33.8 µM (active)
O=C(Nc1cc(C(=O)Nc2ccccc2C(=O)O)cc(C(=O)Nc2ccccc2C(=O)O)c1)c1ccccc1,,2.24 µM (active)
Cc1cc(S(=O)(=O)Nc2ccccc2C)ccc1F,-24.1%,
COc1ccc(NC(=O)c2ccc(NC3=NC4CS(=O)(=O)CC4S3)cc2)cc1 (stereo unspecified),-10.6%,
COc1cc2ccccc2cc1C(=O)N1CC(C)CC(C)C1 (stereo unspecified),-15.1%,
COc1cc(/C=C2\SC(=S)N(NS(=O)(=O)c3ccccc3)C2=O)ccc1O,-1.29%,
O=C1c2ccccc2S(=O)(=O)c2cc(N3CCC4(CC3)OCCO4)ccc21,-13.7%,
O=c1oc(-c2ccccc2)c(-c2ccccc2)c2ccccc12,-13.2%,
CCOC(=O)Cn1c(=O)oc2cc(S(=O)(=O)Nc3c(C)cc(C)cc3C)ccc21,-11.7%,
CC1Cc2nc(SCC(=O)NCc3ccccc3)n(Cc3ccccc3)c(=O)c2S1 (stereo unspecified),-15.1%,
Cc1[nH]n(-c2ccccc2)c(=O)c1C(c1cc(Cl)ccc1O)c1c(C)[nH]n(-c2ccccc2)c1=O,,75.7 µM (active)
CN(CC(=O)Nc1cccc(F)c1)C(=O)CN1c2cccc3cccc(c23)S1(=O)=O,,75.7 µM (active)

# Reference: PubChem BioAssay (NCATS)
